Results filed as inconclusive are left out. Activity calls are given as the source filed them. Unless noted, calls come from the whole dose curve.
system: not listed separately; assay: p53 small molecule agonists, cell-based qHTS assay: qHTS cell viability counter screen (AID 1963581); details: p53RE-bla HCT-116 viability, ATP luminescence, 16 h; series mostly up to 66 µM; activity change, negative = cytotoxicity: at the top concentration; note: nearly all actives have a fitted effect of over 45% in size
Procedure, shortened: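 Cells: HCT-116 with p53 response element-driven beta-lactamase. Treatment: 16 h, 37 C, compounds in DMSO. Read: CellTiter-Glo luminescence after 30 min RT.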
% is set by controls: 0 for no effect and ±100 for the full control effect.

Structure (SMILES) | activity change, negative = cytotoxicity
COc1ccc(C)cc1[N+](=O)[O-] | 9.51% (inactive)
O=C1c2ccccc2C(=O)C1(O)O | -18.3% (inactive)
COC[C@H](c1ccc(C(F)(F)F)cc1)N1CCN(C2(C)CCN(C(=O)c3c(C)ncnc3C)CC2)C[C@H]1C | -6.55% [at 30.3 µM] (inactive)
CCOc1cccc(N)c1 | -12.6% (inactive)
CC(=O)Oc1ccc(C(C)=O)cc1 | -16.2% (inactive)
CCOC(=O)CCC(=O)OCC | -24.9% (inactive)
C=CC(OCC)OCC | 6.43% (inactive)
CCCCCCCCCC(=O)OCC | 0.256% (inactive)

system: not listed separately; assay: p53 small molecule agonists, cell-based qHTS assay (AID 1963582; active = well fitted activation curve with a large enough effect in the signal ratio in the repeat runs, not every such curve was filed as active; the % refers to the signal ratio; note: potency is the fitted concentration of half-maximal effect); details: HCT-116 p53RE-bla reporter, beta-lactamase FRET ratio, 16 h; series mostly up to 66 µM; activation: at the top concentration
Procedure, shortened: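 Quantitative HTS in p53RE-bla cells: after a 5 h settling period, compounds delivered in DMSO were left on cells for 16 h at 37 C, and reporter induction was measured as fluorescence following 2 h substrate loading.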

Structure (SMILES) | activation | Potency
Cc1cc(C)c(NC(=O)CN(CC(=O)O)CC(=O)O)c(C)c1Br | 0.555% [at 30.3 µM] (inactive) | 
COc1ccc(C2C(=O)c3ccccc3C2=O)cc1 | 0.193% [at 30.3 µM] (inactive) | 
CCCCCc1ccco1 | -5.04% [at 30.3 µM] (inactive) | 
O=c1cc(-c2ccccc2)oc2ccc3ccccc3c12 | -1.27% (inactive) | 
CN(C)CCc1c[nH]c2ccc(C[C@H]3COC(=O)N3)cc12 | -0.488% [at 30.3 µM] (inactive) | 
Cc1ncc(CO)c(C=O)c1O | 0.0378% [at 30.3 µM] (inactive) | 
O=CN1CCCCC1 | -0.197% (inactive) | 
CCOC(=O)COc1cc(-n2ncc(C(F)(F)F)c(C)c2=O)c(F)cc1Cl | 0% (inactive) | 
CN1CCN(C2=Nc3ccccc3Sc3ccc(Cl)cc32)CC1 | 1.82% [at 30.3 µM] (inactive) | 
Cc1cccc([N+](=O)[O-])c1C(=O)O | 0.0196% (inactive) | 
CCC(C)CCCC(C)(C)O (stereo not given) | 0.393% (inactive) | 
CCCCCCOC(=O)CCCCC(=O)OCCCCCC | -0.252% (inactive) | 
CCOc1ccc(NC(=O)OC(C)C)cc1OCC | -0.0319% (inactive) | 
CC(C)C(=O)OCc1ccccc1 | 2.35% (inactive) | 
CN(C)[C@@H]1C(=O)C(C(=O)NCN2CCCC2)=C(O)[C@@]2(O)C(=O)C3=C(O)c4c(O)cccc4[C@@](C)(O)C3C[C@@H]12 (stereo not given in full) | -2.01% [at 30.3 µM] (inactive) | 
CC(=O)OC1CCCCC1 | 0.101% (inactive) | 
CCCCCCCCOC(C)=O | 0.463% (inactive) | 
CCCCCCCCN(C)CCCCCCCC | 0.365% (inactive) | 
COc1cc2nc(Cl)nc(N)c2cc1OC | 1.76% [at 30.3 µM] (inactive) | 
CCCN(CCC)c1c([N+](=O)[O-])cc(C(F)(F)F)c(N)c1[N+](=O)[O-] | -3.47% (inactive) | 
CCN(CC)c1ccc(C=O)cc1 | -1.31% (inactive) | 
COc1ccc(C)cc1[N+](=O)[O-] | 0.293% (inactive) | 
O=C1c2ccccc2C(=O)C1(O)O |  | 36.5 µM (active)
COC[C@H](c1ccc(C(F)(F)F)cc1)N1CCN(C2(C)CCN(C(=O)c3c(C)ncnc3C)CC2)C[C@H]1C | 5.68% [at 30.3 µM] (inactive) | 
CCCCCCCCCCCC(C)=O | -0.0704% (inactive) | 
CC(=O)Oc1ccc(C(C)=O)cc1 | -0.355% (inactive) | 
CCOC(=O)CCC(=O)OCC | -0.335% (inactive) | 
C=CC(OCC)OCC | -1.32% (inactive) | 
CN1CCC[C@@H]1Cc1c[nH]c2ccc(CCS(=O)(=O)c3ccccc3)cc12 | 0.0522% [at 30.3 µM] (inactive) | 
CCCCCCCCCC(=O)OCC | -0.409% (inactive) | 

biological target: 5-hydroxytryptamine receptor 2A (Homo sapiens) (UniProt P28223); assay: 5-hydroxytryptamine receptor 2A (HTR2A) small molecule antagonists, cell-based qHTS assay (AID 1963586); details: HTR2A-CHO cells, DOI-induced calcium flux, fluorescence; series mostly up to 61.5 µM; activity, negative = inhibition: at the top concentration; note: nearly all actives have a fitted effect of over 45% in size; note: potency is the fitted concentration of half-maximal effect
Sequence (P28223 whole entry, looked up): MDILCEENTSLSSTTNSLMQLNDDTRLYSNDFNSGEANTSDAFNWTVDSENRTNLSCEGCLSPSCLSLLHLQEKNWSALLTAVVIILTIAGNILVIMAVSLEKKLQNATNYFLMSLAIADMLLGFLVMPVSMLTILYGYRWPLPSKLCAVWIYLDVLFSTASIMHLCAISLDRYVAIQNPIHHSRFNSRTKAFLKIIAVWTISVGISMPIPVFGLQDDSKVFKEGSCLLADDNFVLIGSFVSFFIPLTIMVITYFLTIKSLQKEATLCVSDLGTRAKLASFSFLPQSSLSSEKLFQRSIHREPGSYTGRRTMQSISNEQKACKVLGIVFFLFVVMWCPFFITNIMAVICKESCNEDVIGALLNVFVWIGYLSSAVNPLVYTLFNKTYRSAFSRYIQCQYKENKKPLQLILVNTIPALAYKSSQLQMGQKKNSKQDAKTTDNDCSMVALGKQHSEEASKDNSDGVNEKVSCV
Procedure, shortened: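 Antagonist-mode intracellular calcium assay: DOI (4 nM) added after 5 min compound pre-incubation at room temperature to dye-loaded HTR2A-CHO cells. Fluorescence followed for 3 min, sampled every second.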

Structure (SMILES) | activity, negative = inhibition | Potency
Cc1cc(C)c(NC(=O)CN(CC(=O)O)CC(=O)O)c(C)c1Br | 5.52% [at 28.5 µM] (inactive) | 
CC(=O)c1c(C)cc(C(C)(C)C)cc1C | -3.38% (inactive) | 
CCCCCc1ccco1 | 0.765% [at 28.5 µM] (inactive) | 
CN(CCOc1ccc(NS(C)(=O)=O)cc1)CCc1ccc(NS(C)(=O)=O)cc1 | -6.88% [at 28.5 µM] (inactive) | 
Cc1ncc(CO)c(C=O)c1O | 65.7% [at 28.5 µM] (inactive) | 
O=CN1CCCCC1 | -1.27% (inactive) | 
Oc1ccc(-c2ccc(O)cc2)cc1 | 17.2% (inactive) | 
CN1CCN(C2=Nc3ccccc3Sc3ccc(Cl)cc32)CC1 |  | 0.0818 µM (active)
Cc1cccc([N+](=O)[O-])c1C(=O)O | -29% (inactive) | 
c1ccc(C(O[C@H]2CCCN(CCc3ccc4c(c3)OCO4)C2)c2ccccc2)cc1 |  | 9.18 µM (active)
CCC(C)CCCC(C)(C)O (stereo not given) | 32% (inactive) | 
CCCCCCOC(=O)CCCCC(=O)OCCCCCC | 31% (inactive) | 
CCOc1ccc(NC(=O)OC(C)C)cc1OCC | 0.717% (inactive) | 
CC(C)C(=O)OCc1ccccc1 | 23.4% (inactive) | 
CN(C)[C@@H]1C(=O)C(C(=O)NCN2CCCC2)=C(O)[C@@]2(O)C(=O)C3=C(O)c4c(O)cccc4[C@@](C)(O)C3C[C@@H]12 (stereo not given in full) | 8.14% [at 28.5 µM] (inactive) | 
CCCCCCCCOC(C)=O | -1.41% (inactive) | 
CCOC(=O)C(C)(C)C | -0.199% (inactive) | 
CCCCCCCCN(C)CCCCCCCC | -8.35% (inactive) | 
COc1cc2nc(Cl)nc(N)c2cc1OC | 18% [at 28.5 µM] (inactive) | 
CCN(CC)c1ccc(C=O)cc1 | 2.97% (inactive) | 
COc1ccc(C)cc1[N+](=O)[O-] | 18.2% (inactive) | 
O=C1c2ccccc2C(=O)C1(O)O | -4.57% (inactive) | 
COC[C@H](c1ccc(C(F)(F)F)cc1)N1CCN(C2(C)CCN(C(=O)c3c(C)ncnc3C)CC2)C[C@H]1C | 33.6% [at 28.5 µM] (inactive) | 
CCOc1cccc(N)c1 | 33.8% (inactive) | 
CCCCCCCCCCCC(C)=O | -0.332% (inactive) | 
CC(=O)Oc1ccc(C(C)=O)cc1 | 27.8% (inactive) | 
CCOC(=O)CCC(=O)OCC | 4.7% (inactive) | 
C=CC(OCC)OCC | -18.3% (inactive) | 
CN1CCC[C@@H]1Cc1c[nH]c2ccc(CCS(=O)(=O)c3ccccc3)cc12 |  | 0.365 µM (active)
CCCCCCCCCC(=O)OCC | 3.42% (inactive) | 

biological target: 5-hydroxytryptamine receptor 2A (Homo sapiens) (UniProt P28223); assay: 5-hydroxytryptamine receptor 2A (HTR2A) small molecule agonists, cell-based qHTS assay (AID 1963587); details: HTR2A-CHO cells, calcium flux fluorescence, agonist mode; series mostly up to 76.8 µM; activation: at the top concentration; note: nearly all actives have a fitted effect of over 30% in size; note: potency is the fitted concentration of half-maximal effect
Procedure, shortened: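 Kinetic calcium-flux fluorescence (2 min, 1 sec intervals) after compound addition in agonist mode. HTR2A-CHO cells were cultured 18 h, then dye-loaded 1 h at 37 C.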

Structure (SMILES) | activation | Potency
Cc1cc(C)c(NC(=O)CN(CC(=O)O)CC(=O)O)c(C)c1Br | 0.714% [at 35.6 µM] (inactive) | 
O=C(O)Cc1c(Cl)ccc(Cl)c1Cl | -4.7% (inactive) | 
CCCCCc1ccco1 | -2.17% [at 35.6 µM] (inactive) | 
CN(CCOc1ccc(NS(C)(=O)=O)cc1)CCc1ccc(NS(C)(=O)=O)cc1 | 18.2% [at 35.6 µM] (inactive) | 
CN(C)CCc1c[nH]c2ccc(C[C@H]3COC(=O)N3)cc12 |  | 8.49 µM (active)
Cc1ncc(CO)c(C=O)c1O | -1.63% [at 35.6 µM] (inactive) | 
O=CN1CCCCC1 | 0.233% (inactive) | 
CCOC(=O)COc1cc(-n2ncc(C(F)(F)F)c(C)c2=O)c(F)cc1Cl | -2.43% (inactive) | 
Oc1ccc(-c2ccc(O)cc2)cc1 | -1.69% (inactive) | 
CN1CCN(C2=Nc3ccccc3Sc3ccc(Cl)cc32)CC1 | -13.8% [at 35.6 µM] (inactive) | 
Cc1cccc([N+](=O)[O-])c1C(=O)O | -1.15% (inactive) | 
c1ccc(C(O[C@H]2CCCN(CCc3ccc4c(c3)OCO4)C2)c2ccccc2)cc1 | 18% [at 35.6 µM] (inactive) | 
CCC(C)CCCC(C)(C)O (stereo not given) | -0.237% (inactive) | 
CCCCCCOC(=O)CCCCC(=O)OCCCCCC | -0.918% (inactive) | 
CCOc1ccc(NC(=O)OC(C)C)cc1OCC | -9.78% (inactive) | 
CN(C)[C@@H]1C(=O)C(C(=O)NCN2CCCC2)=C(O)[C@@]2(O)C(=O)C3=C(O)c4c(O)cccc4[C@@](C)(O)C3C[C@@H]12 (stereo not given in full) | 5.35% [at 35.6 µM] (inactive) | 

Structure (SMILES) | activation | Potency
CC(=O)OC1CCCCC1 | -2.18% (inactive) | 
CCCCCCCCOC(C)=O | -0.418% (inactive) | 
CCOC(=O)C(C)(C)C | 6.16% (inactive) | 
CCCCCCCCN(C)CCCCCCCC | 1.51% (inactive) | 
COc1cc2nc(Cl)nc(N)c2cc1OC | -0.736% [at 35.6 µM] (inactive) | 
CCCN(CCC)c1c([N+](=O)[O-])cc(C(F)(F)F)c(N)c1[N+](=O)[O-] | 9.05% (inactive) | 
CCN(CC)c1ccc(C=O)cc1 | -4.05% (inactive) | 
COc1ccc(C)cc1[N+](=O)[O-] | -0.523% (inactive) | 
O=C1c2ccccc2C(=O)C1(O)O | -2.88% (inactive) | 
COC[C@H](c1ccc(C(F)(F)F)cc1)N1CCN(C2(C)CCN(C(=O)c3c(C)ncnc3C)CC2)C[C@H]1C | -4.5% [at 35.6 µM] (inactive) | 
CCOc1cccc(N)c1 | -0.943% (inactive) | 
CCCCCCCCCCCC(C)=O | 0.694% (inactive) | 
CC(=O)Oc1ccc(C(C)=O)cc1 | -0.16% (inactive) | 
CCOC(=O)CCC(=O)OCC | -0.327% (inactive) | 
C=CC(OCC)OCC | 18.5% (inactive) | 
CN1CCC[C@@H]1Cc1c[nH]c2ccc(CCS(=O)(=O)c3ccccc3)cc12 |  | 0.107 µM (active)
